# Laboratory results published in the supplement of paper PMC8728848.
# About 410 targets per protein were measured; listed, in parts, are those with the strongest signals and a random draw of the rest.
# How the values were obtained:
# Assay in all cases: glycan array binding signal (z-score within array); higher = stronger binding
# Neu5Ac(a2-3)Gal(b1-4)Glc = details: glycan notation: IUPAC condensed, linker removed; mutation: R125K
# Summary of the method: (§1)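 The binding signal is a Z-score computed within each array and averaged over linkers. Arrays of the same protein sequence at different concentrations or buffers were also averaged together. Data originate from 3228 arrays in the Consortium for Functional Glycomics database, kept only where the protein sequence was available.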
# [1] = test system: Neu5Ac(a2-3)Gal(b1-4)[Fuc(a1-3)]GlcNAc(b1-3)Gal(b1-4)GlcNAc; details: glycan notation: IUPAC condensed, linker removed; mutation: R125K
# Summary of the method: as §1
# [2] = test system: Neu5Ac(a2-3)Gal(b1-4)[Fuc(a1-3)]GlcNAc(b1-3)Gal; details: glycan notation: IUPAC condensed, linker removed
# Summary of the method: as §1
# [3] = test system: Neu5Ac(a2-3)Gal(b1-4)[Fuc(a1-3)]GlcNAc6S; details: glycan notation: IUPAC condensed, linker removed
# Summary of the method: as §1
# [4] = test system: Neu5Ac(a2-3)Gal6S(b1-4)GlcNAc; details: glycan notation: IUPAC condensed, linker removed
# Summary of the method: as §1
# [5] = test system: Neu5Ac(a2-3)Gal6S(b1-4)[Fuc(a1-3)]GlcNAc; details: glycan notation: IUPAC condensed, linker removed
# Summary of the method: as §1
# [6] = test system: Neu5Ac(a2-3)GalNAc(b1-4)GlcNAc; details: glycan notation: IUPAC condensed, linker removed
# Summary of the method: as §1
# [7] = test system: Neu5Ac(a2-6)Gal(b1-3)GlcNAc(b1-3)[Gal(b1-4)GlcNAc(b1-6)]Gal(b1-4)Glc; details: glycan notation: IUPAC condensed, linker removed; mutation: R125K
# Summary of the method: as §1
# Neu5Ac(a2-3)Gal = details: glycan notation: IUPAC condensed, linker removed
# Summary of the method: as §1
# [8] = test system: Neu5Ac(a2-3)[Neu5Ac(a2-6)]GalNAc; details: glycan notation: IUPAC condensed, linker removed
# Summary of the method: as §1
# [9] = test system: Neu5Ac(a2-6)Gal(b1-4)GlcNAc(b1-2)Man(a1-3)[Gal(b1-4)GlcNAc(b1-2)Man(a1-6)]Man(b1-4)GlcNAc(b1-4)GlcNAc; details: glycan notation: IUPAC condensed, linker removed
# Summary of the method: as §1
# [10] = test system: Neu5Ac(a2-3)Gal(b1-4)[Fuc(a1-3)]GlcNAc(b1-6)[Gal(b1-3)]GalNAc; details: glycan notation: IUPAC condensed, linker removed
# Summary of the method: as §1
# [11] = test system: Neu5Ac(a2-3)[GalNAc(b1-4)]Gal(b1-4)Glc; details: glycan notation: IUPAC condensed, linker removed
# Summary of the method: as §1
# Neu5Ac(a2-3)GalNAc = details: glycan notation: IUPAC condensed, linker removed
# Summary of the method: as §1
# [12] = test system: Neu5Ac(a2-3)Gal(b1-4)[Fuc(a1-3)]GlcNAc(b1-3)Gal(b1-4)[Fuc(a1-3)]GlcNAc(b1-3)Gal(b1-4)[Fuc(a1-3)]GlcNAc; details: glycan notation: IUPAC condensed, linker removed
# Summary of the method: as §1
# [13] = test system: Neu5Ac(a2-3)Gal(b1-4)[Fuc(a1-3)]GlcNAc(b1-3)GalNAc; details: glycan notation: IUPAC condensed, linker removed
# Summary of the method: as §1
# [14] = test system: Neu5Ac(a2-3)[GalNAc(b1-4)]Gal(b1-4)GlcNAc(b1-3)GalNAc; details: glycan notation: IUPAC condensed, linker removed
# Summary of the method: as §1
# [15] = test system: Neu5Ac(a2-3)[GalNAc(b1-4)]Gal(b1-4)GlcNAc; details: glycan notation: IUPAC condensed, linker removed
# Summary of the method: as §1
# [16] = test system: Neu5Ac(a2-3)Gal(b1-4)GlcNAc; details: glycan notation: IUPAC condensed, linker removed
# Summary of the method: as §1
# [17] = test system: Neu5Ac(a2-3)Gal(b1-4)[Fuc(a1-3)]GlcNAc; details: glycan notation: IUPAC condensed, linker removed
# Summary of the method: as §1
# 6RG (Lolium perenne), sequence (chain, as listed by the source): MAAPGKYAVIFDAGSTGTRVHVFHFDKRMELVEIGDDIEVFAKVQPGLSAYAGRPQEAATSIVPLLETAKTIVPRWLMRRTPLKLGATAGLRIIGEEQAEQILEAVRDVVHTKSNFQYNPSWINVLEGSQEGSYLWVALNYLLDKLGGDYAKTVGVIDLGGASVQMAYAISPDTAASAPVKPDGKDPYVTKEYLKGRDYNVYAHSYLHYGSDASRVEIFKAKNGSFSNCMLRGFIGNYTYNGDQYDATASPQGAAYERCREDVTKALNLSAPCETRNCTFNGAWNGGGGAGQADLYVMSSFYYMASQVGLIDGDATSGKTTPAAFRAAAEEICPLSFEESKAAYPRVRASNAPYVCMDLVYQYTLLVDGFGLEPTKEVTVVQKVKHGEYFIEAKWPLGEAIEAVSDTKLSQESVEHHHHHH
# CHI3L1 (Homo sapiens), P36222, sequence (P36222 whole entry): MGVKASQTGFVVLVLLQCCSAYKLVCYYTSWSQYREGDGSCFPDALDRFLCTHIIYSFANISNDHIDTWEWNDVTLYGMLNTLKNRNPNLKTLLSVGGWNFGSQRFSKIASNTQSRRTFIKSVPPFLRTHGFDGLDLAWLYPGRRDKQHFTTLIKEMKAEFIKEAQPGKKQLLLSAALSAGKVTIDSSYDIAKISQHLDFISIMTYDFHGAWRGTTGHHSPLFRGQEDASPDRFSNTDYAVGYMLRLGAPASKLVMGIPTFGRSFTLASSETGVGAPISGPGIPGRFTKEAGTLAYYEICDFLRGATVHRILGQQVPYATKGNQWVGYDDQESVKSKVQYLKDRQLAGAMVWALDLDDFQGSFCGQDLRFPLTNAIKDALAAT
# C3b (Homo sapiens), P01024, sequence (P01024 23-667): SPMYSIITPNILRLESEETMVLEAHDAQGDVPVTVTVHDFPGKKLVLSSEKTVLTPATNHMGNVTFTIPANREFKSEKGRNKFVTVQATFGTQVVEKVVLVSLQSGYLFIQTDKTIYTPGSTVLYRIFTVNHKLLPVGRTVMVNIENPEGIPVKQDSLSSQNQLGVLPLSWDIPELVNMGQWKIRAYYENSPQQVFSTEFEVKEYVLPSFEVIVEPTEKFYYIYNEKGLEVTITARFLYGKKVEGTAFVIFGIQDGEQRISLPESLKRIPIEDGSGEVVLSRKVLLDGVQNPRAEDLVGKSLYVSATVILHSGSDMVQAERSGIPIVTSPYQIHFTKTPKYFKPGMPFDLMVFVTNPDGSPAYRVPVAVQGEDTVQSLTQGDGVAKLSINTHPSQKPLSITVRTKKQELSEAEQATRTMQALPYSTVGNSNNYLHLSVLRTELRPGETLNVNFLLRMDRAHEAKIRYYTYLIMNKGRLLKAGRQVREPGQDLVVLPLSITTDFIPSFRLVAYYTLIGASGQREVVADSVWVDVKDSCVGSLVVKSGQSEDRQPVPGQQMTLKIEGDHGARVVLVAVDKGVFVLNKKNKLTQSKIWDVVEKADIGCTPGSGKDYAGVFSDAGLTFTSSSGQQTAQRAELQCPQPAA
# Neurocan (Homo sapiens), O14594, sequence (O14594 other isoform, or with tags, fused parts or gaps): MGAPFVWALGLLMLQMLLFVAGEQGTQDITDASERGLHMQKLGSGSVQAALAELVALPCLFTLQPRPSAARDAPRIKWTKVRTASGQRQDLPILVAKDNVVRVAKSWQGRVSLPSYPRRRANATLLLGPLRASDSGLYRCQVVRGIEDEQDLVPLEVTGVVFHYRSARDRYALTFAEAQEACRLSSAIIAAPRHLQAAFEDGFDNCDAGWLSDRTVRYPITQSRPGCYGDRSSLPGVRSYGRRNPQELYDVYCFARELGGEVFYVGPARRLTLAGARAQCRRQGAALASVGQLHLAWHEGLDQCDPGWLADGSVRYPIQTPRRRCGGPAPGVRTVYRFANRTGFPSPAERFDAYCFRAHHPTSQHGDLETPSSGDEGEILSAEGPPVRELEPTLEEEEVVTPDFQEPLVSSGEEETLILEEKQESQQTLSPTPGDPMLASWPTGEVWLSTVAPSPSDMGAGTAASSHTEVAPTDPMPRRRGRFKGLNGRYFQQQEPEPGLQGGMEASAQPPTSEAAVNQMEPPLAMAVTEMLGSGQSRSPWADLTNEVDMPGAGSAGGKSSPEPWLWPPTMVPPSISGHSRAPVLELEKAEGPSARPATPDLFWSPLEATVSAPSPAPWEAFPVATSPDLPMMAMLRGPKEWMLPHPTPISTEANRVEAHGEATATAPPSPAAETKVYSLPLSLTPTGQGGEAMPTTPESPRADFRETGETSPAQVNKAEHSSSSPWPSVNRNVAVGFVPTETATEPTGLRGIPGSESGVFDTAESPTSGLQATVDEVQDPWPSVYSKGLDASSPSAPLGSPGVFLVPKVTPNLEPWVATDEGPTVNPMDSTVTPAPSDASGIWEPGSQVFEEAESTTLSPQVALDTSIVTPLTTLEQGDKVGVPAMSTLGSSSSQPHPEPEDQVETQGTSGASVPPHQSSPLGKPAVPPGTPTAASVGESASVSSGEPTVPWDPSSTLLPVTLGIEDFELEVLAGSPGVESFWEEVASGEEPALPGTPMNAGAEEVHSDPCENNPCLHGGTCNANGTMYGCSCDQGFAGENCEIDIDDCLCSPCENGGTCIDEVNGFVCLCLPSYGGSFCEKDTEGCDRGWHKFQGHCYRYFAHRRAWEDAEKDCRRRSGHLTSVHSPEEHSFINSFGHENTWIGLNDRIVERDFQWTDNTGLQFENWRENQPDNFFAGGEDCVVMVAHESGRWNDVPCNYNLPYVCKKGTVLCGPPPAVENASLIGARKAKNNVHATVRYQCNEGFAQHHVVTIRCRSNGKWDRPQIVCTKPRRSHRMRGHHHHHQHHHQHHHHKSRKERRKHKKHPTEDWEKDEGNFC
# wLAT-1A (Homo sapiens), Q01650, sequence (Q01650 whole entry): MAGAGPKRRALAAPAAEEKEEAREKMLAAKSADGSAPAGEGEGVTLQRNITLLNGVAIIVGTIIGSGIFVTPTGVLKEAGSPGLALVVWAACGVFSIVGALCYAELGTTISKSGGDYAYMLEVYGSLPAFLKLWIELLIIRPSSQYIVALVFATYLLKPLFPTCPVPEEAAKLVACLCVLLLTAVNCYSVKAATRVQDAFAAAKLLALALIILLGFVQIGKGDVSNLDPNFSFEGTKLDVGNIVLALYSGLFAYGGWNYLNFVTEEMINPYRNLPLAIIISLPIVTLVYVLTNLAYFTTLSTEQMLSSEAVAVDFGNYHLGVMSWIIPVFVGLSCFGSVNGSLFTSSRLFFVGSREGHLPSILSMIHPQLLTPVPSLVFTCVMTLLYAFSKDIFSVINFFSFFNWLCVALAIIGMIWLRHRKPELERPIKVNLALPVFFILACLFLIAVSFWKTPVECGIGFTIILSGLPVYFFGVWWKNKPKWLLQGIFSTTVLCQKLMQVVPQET
# Regenerating Gene IV (Homo sapiens), Q9BYZ8, sequence (Q9BYZ8 whole entry, looked up): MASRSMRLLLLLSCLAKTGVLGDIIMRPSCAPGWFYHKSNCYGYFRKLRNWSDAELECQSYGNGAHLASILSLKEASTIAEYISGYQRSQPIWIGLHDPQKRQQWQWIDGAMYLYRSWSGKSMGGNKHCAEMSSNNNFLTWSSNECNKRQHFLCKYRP
# 6RG (Lolium perenne), B9U140, sequence (B9U140 entry or part of it): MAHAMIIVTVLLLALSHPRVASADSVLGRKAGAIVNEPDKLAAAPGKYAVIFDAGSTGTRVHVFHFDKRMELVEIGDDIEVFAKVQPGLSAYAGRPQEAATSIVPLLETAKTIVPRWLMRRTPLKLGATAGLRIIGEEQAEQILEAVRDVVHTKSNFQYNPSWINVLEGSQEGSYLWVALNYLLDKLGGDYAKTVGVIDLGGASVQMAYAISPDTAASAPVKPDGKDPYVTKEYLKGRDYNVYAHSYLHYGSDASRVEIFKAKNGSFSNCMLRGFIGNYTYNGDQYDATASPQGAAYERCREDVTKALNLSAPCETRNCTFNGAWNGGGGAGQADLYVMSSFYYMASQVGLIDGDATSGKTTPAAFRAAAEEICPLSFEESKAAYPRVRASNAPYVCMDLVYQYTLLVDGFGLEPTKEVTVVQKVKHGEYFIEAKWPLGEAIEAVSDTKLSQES
# PILRb (Mus musculus), Q2YSF2, sequence (Q2YSF2 entry or part of it): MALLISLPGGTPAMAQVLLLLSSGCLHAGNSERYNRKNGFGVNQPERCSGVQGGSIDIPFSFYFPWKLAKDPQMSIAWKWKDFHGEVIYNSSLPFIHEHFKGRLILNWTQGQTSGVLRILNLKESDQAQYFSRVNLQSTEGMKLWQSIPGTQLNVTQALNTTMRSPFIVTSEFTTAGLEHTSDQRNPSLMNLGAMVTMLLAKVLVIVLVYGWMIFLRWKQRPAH
# Aggrecan (Rattus norvegicus), NP_071526, sequence (chain, as listed by the source): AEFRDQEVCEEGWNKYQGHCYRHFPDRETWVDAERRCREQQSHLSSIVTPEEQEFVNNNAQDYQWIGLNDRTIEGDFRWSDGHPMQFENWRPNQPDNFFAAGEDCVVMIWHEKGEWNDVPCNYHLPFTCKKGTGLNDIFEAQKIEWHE
substance,measurement,setting,value
"Siglec-8 (Homo sapiens), Q9NYZ4",glycan array binding signal (z-score),Neu5Ac(a2-3)Gal(b1-4)Glc,6.29
same,glycan array binding signal (z-score),[1],-0.182
same,glycan array binding signal (z-score),[2]; mutation: R125K,0.14
same,glycan array binding signal (z-score),[3]; mutation: R125K,-0.382
same,glycan array binding signal (z-score),[4],16.9
same,glycan array binding signal (z-score),[5],15
same,glycan array binding signal (z-score),[6],-0.069
same,glycan array binding signal (z-score),[7],-0.472
6RG (Lolium perenne),glycan array binding signal (z-score),[3],-0.352
same,glycan array binding signal (z-score),Neu5Ac(a2-3)Gal,-0.339
same,glycan array binding signal (z-score),[8],-0.349
"wLAT-1A (Homo sapiens), Q01650",glycan array binding signal (z-score),[4],0.097
same,glycan array binding signal (z-score),[8],0.503
same,glycan array binding signal (z-score),[9],-0.898
"Regenerating Gene IV (Homo sapiens), Q9BYZ8",glycan array binding signal (z-score),[10],0.692
same,glycan array binding signal (z-score),[11],0.356
MpAFP RI GFP (Marinomonas primoryensis),glycan array binding signal (z-score),[10],0.494
same,glycan array binding signal (z-score),[4],-0.72
same,glycan array binding signal (z-score),Neu5Ac(a2-3)GalNAc,2.97
"Aggrecan (Rattus norvegicus), NP_071526",glycan array binding signal (z-score),[12],-0.136
"6RG (Lolium perenne), B9U140",glycan array binding signal (z-score),[4],1.4
same,glycan array binding signal (z-score),[8],-0.334
"Neurocan (Homo sapiens), O14594",glycan array binding signal (z-score),[13],4.45
same,glycan array binding signal (z-score),[10],3.52
same,glycan array binding signal (z-score),[4],-1.3
same,glycan array binding signal (z-score),[14],-0.87
"CHI3L1 (Homo sapiens), P36222",glycan array binding signal (z-score),[13],-0.075
same,glycan array binding signal (z-score),[2],-0.104
same,glycan array binding signal (z-score),[5],-0.117
same,glycan array binding signal (z-score),Neu5Ac(a2-3)GalNAc,-0.131
"PILRb (Mus musculus), Q2YSF2",glycan array binding signal (z-score),[3],-0.229
same,glycan array binding signal (z-score),[15],-0.329
"HARE (Homo sapiens), Q8WWQ8",glycan array binding signal (z-score),[16],-0.41
"C3b (Homo sapiens), P01024",glycan array binding signal (z-score),[17],0.03
same,glycan array binding signal (z-score),[6],1.01
same,glycan array binding signal (z-score),[15],-0.304
same,glycan array binding signal (z-score),[9],-0.286
